Test [1] can be described thus: liver-stage malaria parasite growth inhibition, primary screen, cell-based, HepG2, luciferase luminescence, HepG2 viability (AID 624349; in the data active means parasite load remaining mostly below about 12%, no sharp cut-off; inactive means mostly above about 10%;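 further: 100% = mean of DMSO negative control wells on the same plate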). The settings on record: P. berghei liver stage in HepG2, luciferase luminescence, concentration not given here; parasite load remaining: stronger effect = lower value; viability: measured here: HepG2 viability without parasites.
Test [2] can be described thus: Cy5 fluorescence interference with SSB-bound oligo, artefact control for HCV NS3 helicase inhibitor project, biochemical, NIH Clinical Collection, E. coli SSB (AID 743268; call rule not given here).
Test [3] has as its system Hepatitis C virus NS3 helicase. Description: HCV NS3 helicase inhibitors, primary screen, biochemical, fluorescence polarization, NIH Clinical Collection (AID 743270; call rule not given here). The settings on record: NS3 helicase binding to Cy5-dT15 DNA, stronger effect = higher value, concentration not given here. On the technique in general: In fluorescence polarisation assays a small probe gives low polarisation when free and higher when bound to something large.

For test [4], the target named is Single-stranded DNA-binding protein (Escherichia coli (strain K12)) (UniProt P0AGE0). Description: E. coli SSB displacement from DNA, counter-screen for HCV NS3 helicase inhibitor project, biochemical, fluorescence polarization, NIH Clinical Collection (AID 743271; in the data active means inhibition above about 28%). The settings on record: stronger effect = higher value, concentration not given here. A general note: The purpose of a counterscreen is to sort out artefacts and off-target activity.

Test [5] can be described thus: fluorescence interference in NS3h assay format, artefact control for HCV NS3 helicase inhibitor project, biochemical, NIH Clinical Collection (AID 743272; call rule not given here;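 further: HCV NS3 helicase with a Cy5 labelled single stranded DNA probe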). The settings on record: fluorescence interference counterscreen, stronger effect = lower value.
Test [6] can be described thus: modulation of C. elegans fzo-1 (AID 1259413; call rule not given here;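 further: fzo-1 mutant C. elegans worms in liquid wells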). The settings on record: C. elegans fzo-1 modulator screen, mean read-out; stronger effect = higher value.
Test [7] can be described thus: sensitizers of A549 cells to miR-34 induction, primary screen, imaging, A549 dox-inducible miR-34, nuclei and caspase counts (AID 1347080;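 active means compounds whose cell count with miR-34 switched on is under 0.7 times the count with it off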). The settings on record: A549 miR-34 inducible, Hoechst nuclei count, 48 h.
Test [8] can be described thus: viability rescue of complex I mutant cybrids, primary screen, cell-based, galactose medium, ATP luminescence (AID 1645843;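 active means z-score of at least 1.8 in each of two replicates, scored against plate mean and spread of sample wells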;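 further: positive z means more ATP and so rescue of galactose-driven cybrid death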). The settings on record: complex I mutant cybrid cells, 72 h, stronger effect = higher value.
Test [9] has as its system F380Y. The test can be described thus: modulators of BK channel variants, profiling panel, selectivity assay, cell-based, U2OS BacMam, thallium flux, beta subunits (AID 1259406).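 Further: initial slope of Thallos dye fluorescence rise after thallium is added; log ratio against the mean of 0.3% DMSO vehicle wells on the same plate.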 The settings on record: at 30 µM.
Test [10] deals with F380Y/beta1. The description is as above. The settings on record: at 30 µM.
Test [11] deals with F380Y/beta2Delta. Described as above. The settings on record: at 30 µM.
For test [12], the system named is F380Y/beta4. The test is described as above. The settings on record: at 30 µM.
In test [13] the target is Calcium-activated potassium channel subunit alpha-1 (Homo sapiens) + Leucine-rich repeat-containing protein 26 (Homo sapiens) (UniProt Q12791+Q2I0M4). The test is described as above. The settings on record: F380Y/Slo1WT/gamma1, at 30 µM.
Chain of Calcium-activated potassium channel subunit alpha-1 (Homo sapiens) + Leucine-rich repeat-containing protein 26 (Homo sapiens) (Q2I0M4 whole entry, looked up, one chain of several): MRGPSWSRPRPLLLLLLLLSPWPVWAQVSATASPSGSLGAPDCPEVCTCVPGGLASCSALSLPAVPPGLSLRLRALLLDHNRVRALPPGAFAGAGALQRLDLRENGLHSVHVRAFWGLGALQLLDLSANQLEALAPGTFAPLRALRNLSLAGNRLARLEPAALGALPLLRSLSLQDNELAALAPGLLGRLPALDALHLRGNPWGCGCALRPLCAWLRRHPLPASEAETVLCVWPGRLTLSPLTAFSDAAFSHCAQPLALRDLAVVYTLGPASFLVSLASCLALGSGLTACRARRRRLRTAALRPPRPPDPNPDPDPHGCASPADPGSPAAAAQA
The subject of test [14] is R275C. Described as above. The settings on record: at 30 µM.
In test [15] the test system is R275C/beta1. The description is as above. The settings on record: at 30 µM.
The subject of test [16] is R275C/beta2Delta. The description is as above. The settings on record: at 30 µM.
For test [17], the system named is R275C/beta4. The test is described as above. The settings on record: at 30 µM.
The test system of test [18] is R275C/Slo1WT/beta2. The description is as above. The settings on record: at 30 µM.
The nature of test [19]: survival rescue of mitochondrial mutant cells in low glucose, primary screen, MELAS cybrids, Rieske KO mouse fibroblasts, CellTiter-Glo (AID 1508586;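 active means mean z-score across replicates of 1.96 or higher in either the MELAS or the Rieske mutant cell line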;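 further: z relative to plate mean and SD of compound and empty wells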). On the technique in general: ATP-based viability assays read luminescence as a measure of living cells.
[20] abbreviates: stronger effect = lower value, cell number ratio, induced over uninduced.
Setting [21] is: measured here: relative caspase fold change +Dox/-Dox.
Setting [22] is: measured here: total cells with miR-34 induction, stronger effect = lower value.
Setting [23] is: measured here: total cells without miR-34 induction.
[24] abbreviates: MELAS cybrid survival, CellTiter-Glo 48 h, stronger effect = higher value.
[25] abbreviates: Rieske KO mouse fibroblast survival, CellTiter-Glo 72 h.

Several values for one entry are separate records, joined by “and”; a condition that tells them apart may be missing. Identical values can stand only once. Activity calls are given as the source filed them.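 How the source made its calls, unless noted: active means thallium flux through the channel raised or lowered by more than 3 SD from vehicle-only wells, actives on both sides; inactive means the rest.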

A word on the viability: it is a read-out of living cells in per cent, often relative to untreated cells. By inhibition is commonly meant the change of the read-out against control, counted positive when it falls.

In the case of `CNC(=O)Oc1ccc2c(c1)[C@]1(C)CCN(C)C1N2C` (some centres undefined), the parasite load remaining in test [1] was 98.8% (inactive). Besides, the viability in test [1] worked out at 84.5%. Besides, the fluorescence ratio in test [2] is 1.1 (inactive); in [5] it was 1.08 (inactive). Further, the inhibition was 5.94% (inactive) in test [3] and -0.1% (inactive) in [4]. The mean signal in test [6] is 259 (inactive). Further, the fold change in [7] (setting [20]) was 0.976 (inactive); in [7] (setting [21]), 1.81. Further, the cell count in [7] (setting [22]) came out at 10400; in test [7] (setting [23]), 10600. In addition, in test [8], the z-score was -1.49 (inactive). For the same compound, the log fold change Tl+ flux in test [9] was -0.0388 (inactive); in test [10] it was -0.0363 (inactive); in test [11], -0.00825 (inactive); in test [12] it was 0.000651 (inactive); in test [13], 0.0144 (inactive); in test [14] it was -0.0205 (inactive). Moreover, the log fold change Tl+ flux is 0.00244 (inactive) in test [15], -0.0145 (inactive) in [16], 0.023 (inactive) in test [17] and -0.0113 (inactive) in [18].

Regarding `CN(C)[C@@H]1C(=O)C(C(=O)NCN2CCCC2)=C(O)[C@@]2(O)C(=O)C3=C(O)c4c(O)cccc4[C@@](C)(O)C3CC12` (some centres undefined), in [1], the parasite load remaining was 77.2% (inactive) and 69.4% (inactive). Besides, in test [1], the viability is 91.9% and 67.8%. In addition, the results for the fluorescence ratio in [2] and in test [5] were 0.68 (active) and 0.76 (active), respectively. Moreover, the inhibition was -3.71% (inactive) in [3] and 45.3% (active) in test [4]. Also, in test [6], the mean signal was 213 (inactive). The fold change was 0.896 (inactive) in test [7] (setting [20]) and 0.92 in [7] (setting [21]). Moreover, the results for the cell count in test [7] (setting [22]) and in test [7] (setting [23]) were 9290 and 10400, respectively. In addition, the log fold change Tl+ flux in [9] was -0.0801 (inactive); in test [10], -0.00765 (inactive); in [11] it was -0.0371 (inactive); in [12] it was -0.0313 (inactive); in test [13], 0.0591 (inactive); in test [14], 0 (inactive). For the same compound, the log fold change Tl+ flux was -0.0252 (inactive) in [15], 0.0108 (inactive) in test [16], -0.0407 (inactive) in [17] and 0.0233 (inactive) in test [18].

As to `CCC[C@@H]1C[C@@H](C(=O)N[C@H]([C@@H](C)O)[C@H]2O[C@H](SC)[C@H](O)[C@@H](O)C2O)N(C)C1` (some centres undefined), the parasite load remaining in test [1] is 97.8% (inactive). Besides, the viability in [1] came out at 91%. The values for the fluorescence ratio in test [2] and in test [5] were 0.98 (inactive) and 1.03 (inactive), respectively. Moreover, the inhibition in [3] was -5% (inactive); in test [4] it was -3.53% (inactive). In test [6], the mean signal was 237 (inactive). The log fold change Tl+ flux in test [9] was 0.0293 (inactive); in test [10], -0.0324 (inactive); in [11] it was 0.0245 (inactive); in test [12] it was 0.0251 (inactive); in test [13] it was 0.0541 (inactive); in test [14] it was -0.0022 (inactive). Moreover, the log fold change Tl+ flux is -0.0579 (inactive) in test [15], -0.0468 (inactive) in [16], -0.0617 (inactive) in test [17] and -0.0428 (inactive) in test [18].

`CO[C@H]1/C=C/O[C@@]2(C)Oc3c(C)c(O)c4c(O)c(c(C=NN5CCN(C)CC5)c(O)c4c3C2=O)NC(=O)/C(C)=C\C=C\[C@H](C)[C@H](O)[C@@H](C)[C@@H](O)[C@@H](C)[C@H](OC(C)=O)[C@@H]1C`: the parasite load remaining in test [1] is 23.7% (inactive). Also, the viability in test [1] was 94.3%. The fluorescence ratio is 0.107 (active) in test [2] and 0.87 (inactive) in test [5]. Moreover, the figures for the inhibition in test [3] and in [4] were -3.18% (inactive) and 3.34% (inactive), respectively. In addition, the fold change was 0.888 (inactive) in test [7] (setting [20]) and 2.93 in test [7] (setting [21]). Further, the cell count in [7] (setting [22]) was determined as 9180; in [7] (setting [23]) it was 10300. Moreover, the z-score in test [8] was -1.41 (inactive). Moreover, the log fold change Tl+ flux is 0.0886 (inactive) in test [9]; -0.0407 (inactive) in test [10]; 0.125 (active) in [11]; 0.0159 (inactive) in [12]; -0.0449 (inactive) in test [13]; -0.067 (inactive) in test [14]. Also, the log fold change Tl+ flux in [15] was 0.00744 (inactive); in test [16], -0.0205 (inactive); in test [17], 0.0765 (inactive); in [18], -0.0151 (inactive).

Regarding `O=c1c(O[C@@H]2O[C@H](CO)[C@@H](O)[C@H](O)[C@H]2O)c(-c2ccc(O)c(O)c2)oc2cc(O)cc(O)c12`, the parasite load remaining in test [1] is 52.7% (inactive). Moreover, in test [1], the viability is 69.6%. The fluorescence ratio was 0.86 (inactive) in test [2] and 0.99 (inactive) in test [5]. For the same compound, the inhibition is 2.77% (inactive) in test [3] and 12.2% (inactive) in [4]. Further, in test [6], the mean signal is 249 (inactive). Also, the log fold change Tl+ flux in [9] is -0.0619 (inactive); in test [10], 0.0645 (inactive); in test [11], -0.0137 (inactive); in test [12] it was -0.0759 (inactive); in test [13] it was 0.0381 (inactive); in test [14] it was 0.0103 (inactive). In addition, the log fold change Tl+ flux was 0.0316 (inactive) in [15], 0.0226 (inactive) in [16], 0.0307 (inactive) in test [17] and -0.0065 (inactive) in [18].

In the case of `CCC(=C(c1ccccc1)c1ccc(OCCN(C)C)cc1)c1ccccc1`, the parasite load remaining in [1] is -1.78% (inactive). For the same compound, in test [1], the viability amounted to 31.4%. The fluorescence ratio in test [2] is 1.01 (inactive); in test [5], 0.9 (inactive). Further, the inhibition in [3] was 0.45% (inactive); in test [4] it was 7.15% (inactive). Moreover, the fold change in [7] (setting [20]) is 0.958 (inactive) and 0.928 (inactive); in test [7] (setting [21]) it was 2.28 and 0.707. Also, the cell count was 4730 and 2790 in test [7] (setting [22]); 4930 and 3010 in test [7] (setting [23]). For the same compound, the values for the z-score in [19] (setting [24]), in test [19] (setting [25]) and in test [8] were 5.74 (active), 11.9 and -0.495 (inactive), respectively. Also, the log fold change Tl+ flux was -0.00968 (inactive) in test [9]; -0.0043 (inactive) in test [10]; -0.0174 (inactive) in test [11]; -0.00798 (inactive) in test [12]; -0.0114 (inactive) in test [13]; -0.00676 (inactive) in [14]. Moreover, the log fold change Tl+ flux is -0.0153 (inactive) in test [15], -0.0428 (inactive) in [16], 0.00537 (inactive) in [17] and 0.0353 (inactive) in [18].

As for `O=c1[nH]c(=O)n(C2CC(O)C(CO)O2)cc1F` (centres undefined), the parasite load remaining in [1] is 68.3% (inactive). In addition, the viability in test [1] amounted to 115%. Further, the fluorescence ratio is 1.03 (inactive) in [2] and 1.04 (inactive) in test [5]. In addition, the inhibition in test [3] is -1.36% (inactive); in test [4] it was 1.81% (inactive). Besides, the fold change in test [7] (setting [20]) is 1.17 (inactive) and 1.12 (inactive); in [7] (setting [21]) it was 3.66 and 0.771. Besides, the cell count in test [7] (setting [22]) is 2970 and 2380; in [7] (setting [23]), 2550 and 2130. Further, the z-score is -0.408 (inactive) in test [19] (setting [24]), 0.487 in test [19] (setting [25]) and -1.07 (inactive) in [8]. The log fold change Tl+ flux is -0.00405 (inactive) in test [9]; 0.0394 (inactive) in test [10]; 0.0245 (inactive) in [11]; 0.0173 (inactive) in [12]; -0.00699 (inactive) in test [13]; 0.0218 (inactive) in test [14]. The log fold change Tl+ flux in test [15] was 0.000317 (inactive); in [16] it was 0.0028 (inactive); in test [17], -0.0029 (inactive); in test [18], -0.136 (active).

For the origin of these results see PubChem BioAssay.
